Records with an inconclusive call do not appear. The source made the active and inactive calls. The call rests on the fitted dose curve; in most records, active means well fitted curve in the direction sought with a large enough effect; inconclusive means small, poorly fitted or top-dose-only effect, or another doubt; inactive means no such curve, though single readings can be large; an effect the other way counts as inactive or inconclusive.
Target: Aldehyde dehydrogenase, mitochondrial (Homo sapiens) (UniProt P05091)
Assay: qHTS for Inhibitors of the Aldehyde Dehydrogenase Family (ALDH2) Primary screen (AID 2061308);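 further: plate controls were vehicle for no effect and reference inhibitor for full effect; nearly all actives have a fitted effect of over 55% in size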
Conditions: ALDH2 enzyme inhibition qHTS, 1536-well; series mostly up to 56 µM; activity change, negative = inhibition: at the top concentration

| Compound | activity change, negative = inhibition | Potency |
| --- | --- | --- |
| CCC(C)/C=C(C)/C=C/C1=CC2=CC(=O)C(C)(O)C(OC(C)=O)C2CO1 (stereo not given) | -11.6% (inactive) |  |
| Cc1cccc(CNc2nc(-c3ccccc3C(F)(F)F)nc3ccccc23)c1 | -16.8% (inactive) |  |
| Cc1cc(C)nc(NC(=S)N2CCN(c3cc(C#N)cc(C#N)c3)CC2)c1 | -6.14% (inactive) |  |
| COc1cccc(NS(=O)(=O)c2ccc(NCc3cccc(OC)c3O)cc2)c1 | -8.75% (inactive) |  |
| Cc1cc2c(s1)c1cnn(Cc3c(F)ccc(C)c3Cl)c(=O)c1n2C | 2.33% (inactive) |  |
| Cc1cccc(C)c1-n1c(SCC(=O)Nc2ccc(F)cc2)nnc1-c1cccc([S+](=O)([O-])N2CCCC2)c1 | 4.73% (inactive) |  |
| Cn1nnnc1Sc1ncnc2scc(-c3ccsc3)c12 | 8.13% (inactive) |  |
| Cc1ccc(OCCn2c(CCNC(=O)C3CCCCC3)nc3ccccc32)cc1 |  | inactive |
| C#CCOc1cccc(-c2nnc3n2N=C(c2ccc(OC)c(OCC(C)=O)c2)CS3)c1 | 0.786% (inactive) |  |
| CC(=O)Nc1cccc([S+](=O)([O-])N2CCCN([S+](=O)([O-])c3cccc(NC(C)=O)c3)CC2)c1 | 3.05% (inactive) |  |
| Cc1ccc(S(=O)(=O)Nc2cnccc2C(=O)Nc2ccc3ccccc3c2)cc1 | 1.07% (inactive) |  |
| Cc1cccc(C)c1OCc1cccc(C2Nc3ccccc3C(=O)N2Cc2ccco2)c1 (stereo not given) | -8.3% (inactive) |  |
| Cc1noc(CN(C)c2ncnc3ccc(-c4ccc5c(c4)OCO5)cc23)n1 | -3.12% (inactive) |  |
| COc1cccc(-c2nnc3n2N=C(c2ccc(OC)cc2OC)CS3)c1 | 17.9% (inactive) |  |
| CC(C)c1ccccc1-c1nccc(NCc2ccc(-c3ccnc(C(F)(F)F)c3)cc2)n1 | -13.1% (inactive) |  |
| CC(C)(C)OC(=O)Cc1nnc(C(C(=O)OCc2ccccc2)c2ccccc2)s1 (stereo not given) | 8.62% (inactive) |  |
| Cc1c(C(=O)O)[nH]c2c1C(=O)CCC2 | 4.79% (inactive) |  |
| C[S+](=O)([O-])c1ccc(-c2ccc(=O)n(CC(=O)NCCc3ccccc3)n2)cc1 | -0.177% (inactive) |  |
| c1ccc(-c2cnc(Nc3ccc(OCCN4CCCC4)cc3)s2)cc1 | 13.9% (inactive) |  |
| Cn1ccc2cc(S(=O)(=O)N3CCN(S(=O)(=O)c4c(F)cccc4F)CC3)ccc21 | -4.14% (inactive) |  |

| Compound | activity change, negative = inhibition | Potency |
| --- | --- | --- |
| Oc1cc(Nc2ccncc2)cc2cccnc12 | -1.17% (inactive) |  |
| N#Cc1cc(NC(=O)Nc2nnc(-c3ccncc3)s2)ccc1Br | -8.25% (inactive) |  |
| O=C(Nc1nnc(-c2ccco2)o1)c1ccc(Br)cc1 | 7.45% (inactive) |  |
| Cc1cccc(CNc2ncnc3ccc(-c4ccc5c(c4)OCO5)cc23)c1 | 1.62% (inactive) |  |
| CCC(O)(c1nnc(NCc2ccc3c(-c4ccc(F)cc4)cc(=O)oc3c2)o1)C(F)(F)F (stereo not given) | 5.63% (inactive) |  |
| O=C(O)CCc1cc(F)c(S(=O)(=O)N2CCN(S(=O)(=O)c3ccc4c(c3)OCCO4)CC2)cc1F | 2.44% (inactive) |  |
| Cc1cc(C)nc(NC(=S)N2CCN(c3cccc(S(C)(=O)=O)c3)CC2)c1 | 15.4% (inactive) |  |
| COC(=O)c1ccccc1NC(=O)c1ccc(F)cc1F | 2.29% (inactive) |  |
| CCOC(=O)/C=C/c1cc(F)c(S(=O)(=O)N2CCN(S(=O)(=O)c3ccc4c(c3)OCCO4)CC2)cc1F | -20.7% (inactive) |  |
| COc1cc(Nc2nc(-c3ccncc3)nc3ccccc23)ccc1Cl | 4.94% (inactive) |  |
| Cc1ccc(=O)n(CC(=O)NCCc2ccccc2)n1 | 2% (inactive) |  |
| Cc1ccc(OCCn2c(CCNC(=O)c3ccc(Br)o3)nc3ccccc32)cc1 | -0.979% (inactive) |  |
| CC(C)(C)OC(=O)N1CCC(C(=O)Nc2ccc([S+](=O)([O-])Nc3nccs3)cc2)CC1 | 7.57% (inactive) |  |
| C=C1C(=O)O[C@H]2[C@H]1CC/C(C)=C/CC[C@@]1(C)O[C@@H]21 | -5.98% (inactive) |  |
| O=C1CCCC2=C1[C@@]1(CCC(c3ccccc3)C1)N=C(Nc1nc3ccccc3o1)N2 (stereo not given in full) |  | inactive |
| O=C(O)CC(=O)OC[C@H]1O[C@@H](Oc2ccc3c(c2)OC[C@H]2c4cc5c(cc4O[C@@H]32)OCO5)[C@H](O)[C@@H](O)[C@@H]1O | -6.23% [at 28 µM] (inactive) |  |
| Cc1c(P(=S)(c2ccccc2)c2ccccc2)c2ccccc2n1CCc1ccccc1 | 7.91% (inactive) |  |
| COC1CC(O[C@H]2CC[C@]3(C)C4CC[C@@]5(C)C(=O)[C@]4(CC[C@@H]3C2)CC[C@@H]5C2=CC(=O)OC2)OC(C)C1OC1OC(COC2OC(CO)C(O)C(O)C2O)C(O)C(O)C1O (stereo not given in full) | 6.46% [at 16.9 µM] (inactive) |  |
| Cc1ccc(-c2cc(C(=O)Nc3ccc(S(=O)(=O)N(C)C)cc3)c3ccccc3n2)cc1C | 3.39% (inactive) |  |
| CCCn1c(C)nc2c(NCCCCN(C)C)nc(C)nc21 | 0.145% (inactive) |  |

Target: Retinaldehyde dehydrogenase 3 (Homo sapiens) (UniProt P47895)
Assay: qHTS for Inhibitors of the Aldehyde Dehydrogenase Family (ALDH1A3) Primary screen (AID 2061315);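 further: plate controls were DMSO vehicle for no effect and reference inhibitor for full effect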
Conditions: ALDH inhibition qHTS; series mostly up to 56 µM; activity change, negative = inhibition: at the top concentration

| Compound | activity change, negative = inhibition | Potency |
| --- | --- | --- |
| CCC(C)/C=C(C)/C=C/C1=CC2=CC(=O)C(C)(O)C(OC(C)=O)C2CO1 (stereo not given) | -10.7% (inactive) |  |
| Cc1cccc(CNc2nc(-c3ccccc3C(F)(F)F)nc3ccccc23)c1 | -6.07% (inactive) |  |
| Cc1cc(C)nc(NC(=S)N2CCN(c3cc(C#N)cc(C#N)c3)CC2)c1 | -18.4% (inactive) |  |
| COc1cccc(NS(=O)(=O)c2ccc(NCc3cccc(OC)c3O)cc2)c1 | -12.8% (inactive) |  |
| Cc1cc2c(s1)c1cnn(Cc3c(F)ccc(C)c3Cl)c(=O)c1n2C | 18.2% (inactive) |  |
| Cc1cccc(C)c1-n1c(SCC(=O)Nc2ccc(F)cc2)nnc1-c1cccc([S+](=O)([O-])N2CCCC2)c1 | 17.4% (inactive) |  |
| Cn1nnnc1Sc1ncnc2scc(-c3ccsc3)c12 | 9.06% (inactive) |  |
| Cc1ccc(OCCn2c(CCNC(=O)C3CCCCC3)nc3ccccc32)cc1 |  | inactive |
| C#CCOc1cccc(-c2nnc3n2N=C(c2ccc(OC)c(OCC(C)=O)c2)CS3)c1 | 11.3% (inactive) |  |
| CC(=O)Nc1cccc([S+](=O)([O-])N2CCCN([S+](=O)([O-])c3cccc(NC(C)=O)c3)CC2)c1 | 1.14% (inactive) |  |
| Cc1ccc(S(=O)(=O)Nc2cnccc2C(=O)Nc2ccc3ccccc3c2)cc1 | 4.2% (inactive) |  |
| Cc1cccc(C)c1OCc1cccc(C2Nc3ccccc3C(=O)N2Cc2ccco2)c1 (stereo not given) | 1.37% (inactive) |  |
| Cc1noc(CN(C)c2ncnc3ccc(-c4ccc5c(c4)OCO5)cc23)n1 | -4.21% (inactive) |  |
| COc1cccc(-c2nnc3n2N=C(c2ccc(OC)cc2OC)CS3)c1 | 0.818% (inactive) |  |
| CC(C)c1ccccc1-c1nccc(NCc2ccc(-c3ccnc(C(F)(F)F)c3)cc2)n1 | 1.58% (inactive) |  |
| CC(C)(C)OC(=O)Cc1nnc(C(C(=O)OCc2ccccc2)c2ccccc2)s1 (stereo not given) | 10.5% (inactive) |  |
| Cc1c(C(=O)O)[nH]c2c1C(=O)CCC2 | -15.3% (inactive) |  |
| C[S+](=O)([O-])c1ccc(-c2ccc(=O)n(CC(=O)NCCc3ccccc3)n2)cc1 | -18.2% (inactive) |  |
| c1ccc(-c2cnc(Nc3ccc(OCCN4CCCC4)cc3)s2)cc1 | 4.04% (inactive) |  |
| Cn1ccc2cc(S(=O)(=O)N3CCN(S(=O)(=O)c4c(F)cccc4F)CC3)ccc21 | -3.21% (inactive) |  |

| Compound | activity change, negative = inhibition | Potency |
| --- | --- | --- |
| Oc1cc(Nc2ccncc2)cc2cccnc12 | -26.1% (inactive) |  |
| N#Cc1cc(NC(=O)Nc2nnc(-c3ccncc3)s2)ccc1Br | -21.2% (inactive) |  |
| O=C(Nc1nnc(-c2ccco2)o1)c1ccc(Br)cc1 | -6.55% (inactive) |  |
| Cc1cccc(CNc2ncnc3ccc(-c4ccc5c(c4)OCO5)cc23)c1 | 18.6% (inactive) |  |
| CCC(O)(c1nnc(NCc2ccc3c(-c4ccc(F)cc4)cc(=O)oc3c2)o1)C(F)(F)F (stereo not given) | 15.1% (inactive) |  |
| O=C(O)CCc1cc(F)c(S(=O)(=O)N2CCN(S(=O)(=O)c3ccc4c(c3)OCCO4)CC2)cc1F | 3.33% (inactive) |  |
| Cc1cc(C)nc(NC(=S)N2CCN(c3cccc(S(C)(=O)=O)c3)CC2)c1 | 1.15% (inactive) |  |
| COC(=O)c1ccccc1NC(=O)c1ccc(F)cc1F | -8.4% (inactive) |  |
| CCOC(=O)/C=C/c1cc(F)c(S(=O)(=O)N2CCN(S(=O)(=O)c3ccc4c(c3)OCCO4)CC2)cc1F | 1.73% (inactive) |  |
| COc1cc(Nc2nc(-c3ccncc3)nc3ccccc23)ccc1Cl | -5.3% (inactive) |  |
| Cc1ccc(=O)n(CC(=O)NCCc2ccccc2)n1 | -3.39% (inactive) |  |
| Cc1ccc(OCCn2c(CCNC(=O)c3ccc(Br)o3)nc3ccccc32)cc1 | 7.64% (inactive) |  |
| CC(C)(C)OC(=O)N1CCC(C(=O)Nc2ccc([S+](=O)([O-])Nc3nccs3)cc2)CC1 | 0.266% (inactive) |  |
| C=C1C(=O)O[C@H]2[C@H]1CC/C(C)=C/CC[C@@]1(C)O[C@@H]21 | 11.1% (inactive) |  |
| O=C1CCCC2=C1[C@@]1(CCC(c3ccccc3)C1)N=C(Nc1nc3ccccc3o1)N2 (stereo not given in full) |  | inactive |
| O=C(O)CC(=O)OC[C@H]1O[C@@H](Oc2ccc3c(c2)OC[C@H]2c4cc5c(cc4O[C@@H]32)OCO5)[C@H](O)[C@@H](O)[C@@H]1O | 1.56% [at 28 µM] (inactive) |  |
| Cc1c(P(=S)(c2ccccc2)c2ccccc2)c2ccccc2n1CCc1ccccc1 | -20.3% (inactive) |  |
| COC1CC(O[C@H]2CC[C@]3(C)C4CC[C@@]5(C)C(=O)[C@]4(CC[C@@H]3C2)CC[C@@H]5C2=CC(=O)OC2)OC(C)C1OC1OC(COC2OC(CO)C(O)C(O)C2O)C(O)C(O)C1O (stereo not given in full) | -4.74% [at 16.9 µM] (inactive) |  |
| Cc1ccc(-c2cc(C(=O)Nc3ccc(S(=O)(=O)N(C)C)cc3)c3ccccc3n2)cc1C | 7.77% (inactive) |  |
| CCCn1c(C)nc2c(NCCCCN(C)C)nc(C)nc21 | 9.8% (inactive) |  |
